# Source: the supplement of paper PMC9023506
# Structures can show the parent of a compound that is named as a salt.
# System: Danio rerio larvae (5 dpf)
# Assay: activity during first hour (no stimuli), difference vs DMSO (percentage points (treated minus DMSO)); higher = more of the behaviour than the DMSO vehicle control
# Details: 10 µM; exposure time: 3 h pre-incubation + 3 h imaging
# Experimental: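 5-dpf wild-type zebrafish larvae were imaged in 96-well plates. They were treated with 190 Tocris FDA-approved drugs at 10 µM (1 µl/ml DMSO) for 3 h before and 3 h during imaging at 28.5 °C, 48 larvae per drug. Automated image analysis gave % time moving and optomotor responses. Values are drug group mean minus DMSO vehicle mean (n=844), in percentage points, for 10 behaviours.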
row,SMILES,activity during first hour
1,C[C@H]1C[C@@H]2[C@H]([C@@H](O)C[C@@]3(C)[C@H]2CC[C@]3(O)C(=O)CO)[C@@]2(C)C=CC(=O)C=C12 [Methylprednisolone],0.814
2,CCOC(=O)C1=C(C)NC(C)=C(C(=O)OC)C1c1cccc(Cl)c1Cl (stereo not given) [Felodipine],-12.9
3,Cc1ccc(N(CC2=NCCN2)c2cccc(O)c2)cc1 [Phentolamine Mesylate],9.58
4,Clc1ccccc1C(c1ccccc1)(c1ccccc1)n1ccnc1 [Clotrimazole],-21.6
5,CCCN(CCC)S(=O)(=O)c1ccc(C(=O)O)cc1 [Probenecid],-2.71
6,CCCCC(=O)N(Cc1ccc(-c2ccccc2-c2nnn[nH]2)cc1)[C@H](C(=O)O)C(C)C [Valsartan],4.88
7,Cc1ccccc1C(=O)Nc1ccc(C(=O)N2CCCC(O)c3cc(Cl)ccc32)c(C)c1 (stereo not given) [Tolvaptan],1.26
8,CC(C)N(CCCCOCC(=O)NS(C)(=O)=O)c1cnc(-c2ccccc2)c(-c2ccccc2)n1 [Selexipag],4.1
9,Nc1ccn([C@@H]2O[C@H](CO)[C@@H](O)C2(F)F)c(=O)n1 [Gemcitabine hydrochloride],-4.38
10,CC(=O)Oc1cc2c(s1)CCN(C(C(=O)C1CC1)c1ccccc1F)C2 (stereo not given) [Prasugrel],-1.24
11,CC1=Nc2ccc(Cl)cc2S(=O)(=O)N1 [Diazoxide],6.7
12,COc1cc([C@@H]2c3cc4c(cc3[C@@H](O[C@@H]3O[C@@H]5CO[C@@H](C)O[C@H]5[C@H](O)[C@H]3O)[C@H]3COC(=O)[C@H]23)OCO4)cc(OC)c1O [Etoposide],3.81
13,O=C(c1ccc(OCCN2CCCCC2)cc1)c1c(-c2ccc(O)cc2)sc2cc(O)ccc12 [Raloxifene hydrochloride],-5.98
14,Nc1nc2c(ncn2COCCO)c(=O)[nH]1 [Acyclovir],-2
15,COc1ccccc1Oc1c(NS(=O)(=O)c2ccc(C(C)(C)C)cc2)nc(-c2ncccn2)nc1OCCO [Bosentan],1.27
16,CCOC(=O)N1CCC(=C2c3ccc(Cl)cc3CCc3cccnc32)CC1 [Loratidine],-17
17,CNS(=O)(=O)Cc1ccc2[nH]cc(CCN(C)C)c2c1 [Sumatriptan succinate],7.71
18,Nc1cc(N2CCCCC2)nc(N)[n+]1[O-] [Minoxidil],2.82
19,Cc1nc(Nc2ncc(C(=O)Nc3c(C)cccc3Cl)s2)cc(N2CCN(CCO)CC2)n1 [Dasatinib],-11.4
20,CC(C)(C#N)c1cc(Cn2cncn2)cc(C(C)(C)C#N)c1 [Anastrozole],3.37

row,SMILES,activity during first hour
1,CN1CCN2c3ncccc3Cc3ccccc3C2C1 (stereo not given) [Mirtazapine],11.7
2,CN[C@H]1CC[C@@H](c2ccc(Cl)c(Cl)c2)c2ccccc21 [Sertraline hydrochloride],-24.2
3,Cc1ccc(O)c([C@H](CCN(C(C)C)C(C)C)c2ccccc2)c1 [Tolterodine L-tartrate],1.86
4,CC(C)OC(=O)C(C)(C)Oc1ccc(C(=O)c2ccc(Cl)cc2)cc1 [Fenofibrate],6.44
5,OCCN1C[C@H](O)[C@@H](O)[C@H](O)[C@H]1CO [Miglitol],-1.33
6,C[C@]12CCC(=O)C=C1CC[C@@H]1[C@@H]2[C@@H](O)C[C@@]2(C)[C@H]1CC[C@]2(O)C(=O)CO [Hydrocortisone],3.43
7,COc1cccc2c1C(=O)c1c(O)c3c(c(O)c1C2=O)C[C@@](O)(C(=O)CO)C[C@@H]3O[C@H]1C[C@H](N)[C@H](O)[C@H](C)O1 [Doxorubicin hydrochloride],-5.82
8,C[C@@H]1C[C@H]2[C@@H]3CCC4=CC(=O)C=C[C@]4(C)[C@@]3(F)[C@@H](O)C[C@]2(C)[C@@]1(O)C(=O)CO [Dexamethasone],15
9,OC(c1cc(C(F)(F)F)nc2c(C(F)(F)F)cccc12)C1CCCCN1 (stereo not given) [Mefloquine hydrochloride],-1.64
10,CCN(Cc1ccncc1)C(=O)C(CO)c1ccccc1 (stereo not given) [Tropicamide],-5.17
11,CC(C)c1nc(N(C)S(C)(=O)=O)nc(-c2ccc(F)cc2)c1/C=C/[C@@H](O)C[C@@H](O)CC(=O)O [Rosuvastatin calcium],3.37
12,CC[C@H]1OC(=O)[C@H](C)[C@@H](O[C@H]2C[C@@](C)(OC)[C@@H](O)[C@H](C)O2)[C@H](C)[C@@H](O[C@@H]2O[C@H](C)C[C@H](N(C)C)[C@H]2O)[C@](C)(O)C[C@@H](C)CN(C)[C@H](C)[C@@H](O)[C@]1(C)O [Azithromycin],-12.2
13,CC1CNc2c(cccc2S(=O)(=O)N[C@@H](CCCNC(=N)N)C(=O)N2CC[C@@H](C)C[C@@H]2C(=O)O)C1 (stereo not given in full) [Argatroban],4.69
14,CCCC1O[C@@H]2C[C@H]3[C@@H]4CCC5=CC(=O)C=C[C@]5(C)[C@H]4[C@@H](O)C[C@]3(C)[C@]2(C(=O)CO)O1 (stereo not given in full) [Budesonide],4.76
15,COc1c(C)c2c(c(O)c1C/C=C(\C)CCC(=O)O)C(=O)OC2 [Mycophenolic acid],2.64
16,CN(CCOc1ccc(NS(C)(=O)=O)cc1)CCc1ccc(NS(C)(=O)=O)cc1 [Dofetilide],1.68
17,CCCN(CCc1cccs1)[C@H]1CCc2c(O)cccc2C1 [Rotigotine hydrochloride],-26.8
18,CCOC(=O)[C@H](CCc1ccccc1)N[C@H]1CCc2ccccc2N(CC(=O)O)C1=O [Benazepril hydrochloride],1.65
19,Cc1cn([C@H]2C=C[C@@H](CO)O2)c(=O)[nH]c1=O [Stavudine],-4.71
20,CCCc1nc(C(C)(C)O)c(C(=O)O)n1Cc1ccc(-c2ccccc2-c2nnn[nH]2)cc1 [Olmesartan],12.1
